PRMT1 inh: inhibitors of human PRMT1; recombinant PRMT1, activity-based probe fluorescence polarization; inhibition, % at 2.79 µM; 370,000 compounds, 1.3% hits;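 active = inhibition above about 21% made by adding two undisclosed values, limit read from the data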
Target sequence (Q99873 whole entry, looked up): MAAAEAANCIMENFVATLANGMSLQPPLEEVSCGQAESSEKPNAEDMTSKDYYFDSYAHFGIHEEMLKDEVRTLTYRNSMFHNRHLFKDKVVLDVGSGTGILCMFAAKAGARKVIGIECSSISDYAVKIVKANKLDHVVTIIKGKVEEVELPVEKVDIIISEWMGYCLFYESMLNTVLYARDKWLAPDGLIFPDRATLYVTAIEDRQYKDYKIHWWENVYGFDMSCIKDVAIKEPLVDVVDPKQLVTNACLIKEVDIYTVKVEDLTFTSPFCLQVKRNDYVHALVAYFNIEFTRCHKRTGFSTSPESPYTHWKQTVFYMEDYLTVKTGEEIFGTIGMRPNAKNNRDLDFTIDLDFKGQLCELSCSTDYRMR
MBD2 DNA inh: MBD2-methylated oligo binding inhibition | Q9UBB5 | TR-FRET, MBD2 binding to methylated oligonucleotide | inhibition, % at 4.4 µM | 370,000 compounds, 0.31% hits; in the data active = inhibition above about 13%
UHRF1 MBD2 ctr: UHRF1 methyl-DNA binding inhibition; Q96T88; UHRF1 binding to methylated oligo, TR-FRET; inhibition, % at 4.4 µM; 370,000 compounds, 0.75% hits; in the data active = inhibition above about 21%;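 also: UHRF1 SRA domain binding a hemimethylated CpG hairpin DNA probe; 0% = median of test compound wells and 100% = reference inhibitor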
LEDGF integ inh: blocks HIV-1 LEDGF/p75-dependent DNA integration. 370,000 compounds, 0.64% hits. TR-FRET IN-LEDGF/p75 DNA integration, Eu/Cy5. inhibition, % at 3.7 µM;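 active = inhibition above the screen-wide mean plus 3 SD, cut at about 13% in these data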;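 also: signal is the Cy5 over europium emission ratio at 671 and 618 nm; 0% = plate median of compound wells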
PRMT1 inh conf: confirmation of human PRMT1 inhibitors; shares compounds with PRMT1 inh; recombinant His-PRMT1, activity-based probe fluorescence polarization; inhibition, % at 2.79 µM; 3,300 compounds, 42% hits; AID 687036;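 active = mean inhibition across replicates above the hit cutoff derived for the earlier primary screen, cut at about 22% in these data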
UHRF1 DNA bind: UHRF1 methyl-oligo binding inhibition as MBD2 counter-screen; 1,000 compounds, 25% hits; UHRF1 binding to methylated oligonucleotide, TR-FRET; inhibition, % at 4.4 µM; shares compounds with MBD2 DNA inh; in the data active = inhibition above about 21%;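 also: UHRF1 SRA domain binding a labeled hemimethylated CpG hairpin DNA; 0% = vehicle only and 100% = reference inhibitor with vehicle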
MBD2 confirm: MBD2-DBD methyl-DNA binding inhibition, TR-FRET confirmation; shares compounds with MBD2 DNA inh; TR-FRET MBD2-DBD binding to methylated oligonucleotide; inhibition, % at 4.4 µM; 1,000 compounds, 26% hits; AID 720531
IN multimer up: HIV-1 integrase multimerization activation, counter-screen | shares compounds with LEDGF integ inh | TR-FRET HIV-1 integrase multimerization, biochemical | activation, % at 7.7 µM | 2,000 compounds, 17% hits | AID 1053131; in the data active = activation above about 8.9%
TRFRET interf: TR-FRET optical interference, LEDGF/p75 integration counter-screen; shares compounds with LEDGF integ inh; TR-FRET optical interference counterscreen, HIV-1 IN multimerization; 2,000 tested, under 10 active; inhibition, % at 7.7 µM;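 active = inhibition above the mean over all tested compounds plus 3 SD, which no compound reached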;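 also: 0% = integrase with antibodies and DMSO and 100% = antibodies without integrase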
LEDGF integ conf: confirmation of HIV-1 LEDGF/p75-dependent integration inhibitors; shares compounds with LEDGF integ inh; inhibition, % at 3.7 µM; 2,000 compounds, 36% hits; TR-FRET LEDGF/p75-dependent HIV-1 integration, biochemical
The depositor's hits bear a star; / = not tested or not shown; ! = repeats disagree. Rows were chosen to be rich in hits. Some 2.5% of all compounds tested hit in one or more screens of this group. Rule as the data show it, unless noted: active = inhibition above about 14%; inactive = the rest.

SMILES | PRMT1 inh | MBD2 DNA inh | UHRF1 MBD2 ctr | LEDGF integ inh | PRMT1 inh conf | UHRF1 DNA bind | MBD2 confirm | IN multimer up | TRFRET interf | LEDGF integ conf
O=C(O)c1cc(-c2ccc(/C=C3\NC(=O)N(c4ccc(Cl)cc4)C3=O)o2)ccc1Cl | 27* | 8 | 62* | 15* | 22* | / | / | 1 | -7 | 27*
C=C1c2cccc(O)c2C(O)=C2C(=O)[C@]3(O)C(O)=C(C(N)=O)C(=O)[C@@H](N(C)C)[C@@H]3[C@@H](O)[C@H]12 | 52* | 91* | 98* | 85* | 26* | 21* | 9 | 50* | -180 | 63*
O=C(/C=C/c1ccco1)Nc1ccccc1C(=O)Nc1cccc(C(=O)O)c1 | 25* | 5 | 20 | 25* | -2 | / | / | 4 | -21 | 19*
COc1cc(C(=O)C(=O)N2CCN(c3ccccc3)CC2)cc(OC)c1OC | -1 | -3 | -2 | 2 | / | / | / | / | / | /
C=C[C@H]1CN2CCC1C[C@H]2[C@H](O)c1ccnc2ccc(OC)cc12 (some centres not stated) | 2 | 1 | -2 | -5 | / | / | / | / | / | /
O=C1/C(=C\c2ccco2)NC(=S)N1c1ccccc1 | 45* | -4 | 4 | 16* | 51* | / | / | 0 | -1 | 17*
NC(=O)C1CC12c1ccccc1-c1ccccc12 (configuration not stated) | 2 | 1 | 0 | -3 | / | / | / | / | / | /
Oc1cccc(CN2CCOCC2)c1O | 33* | 45* | 85* | 78* | 9 | 6 | 5 | 11* | -40 | 35*
O=C1CCC(=O)c2ccc3c4c(ccc1c24)CC3 | 27* | 36* | 66* | 44* | 6 | 6 | 1 | -1 | 4 | -1
O=C(NC(Cc1ccccc1)C(=O)O)/C(=C\c1ccco1)NC(=O)c1ccc(Br)cc1 (configuration not stated) | 35* | 1 | 7 | 22* | 5 | / | / | 0 | -2 | -2
Cc1c(NS(=O)(=O)c2ccccc2)c(=O)n(-c2ccccc2)n1C | -2 | -3 | 0 | 4 | / | / | / | / | / | /
O=C(COC(=O)c1ccc(O)cc1O)NC1CCCCCC1 | 0 | 20* | -1 | -2 | / | 5 | 3 | / | / | /
CC(=O)NC1=NC(=O)/C(=C/c2cc(C)n(-c3cccc(C(=O)O)c3)c2C)S1 | 57* | 9 | 45* | 31* | 9 | / | / | 14* | -50 | 5
C[C@@H]1CN([C@H](C)CO)C(=O)CCCn2cc(nn2)CO[C@H]1CN(C)C(=O)Nc1cccc2ccccc12 | 2 | 4 | 21 | -3 | / | / | / | / | / | /
CSc1ccccc1NC(=O)CSCc1nc2sc(C)c(C)c2c(=O)[nH]1 | 7 | 3 | 1 | -1 | / | / | / | / | / | /
O=c1cc(Br)c(O)c(Br)cc1Br | 35* | 14* | 39* | 46* | 39* | 14 | -1 | 5 | -24 | 21*
O=C(/C=C/c1ccccc1)CC(=O)c1ccccc1O | -2 | 0 | -3 | -6 | / | / | / | / | / | /
Cc1ccc(-c2nc3s/c(=C\c4ccco4)c(=O)n3n2)cc1 | 28* | 15* | 30* | 12 | 1 | 12 | 5 | / | / | /
O=C(N/N=C/C=C/c1ccco1)c1cccnc1 | 39* | 3 | 19 | 27* | 10 | / | / | 3 | -13 | 34*
Cc1nc(C(F)(F)F)ccc1C(=O)Nc1ccccc1F | 1 | -1 | 1 | -6 | / | / | / | / | / | /
CCOC(=O)C1=C(N)n2c(s/c(=C/c3ccco3)c2=O)=C(C(=O)OC)C1c1ccco1 (configuration not stated) | 36* | 1 | 20 | 48* | -1 | / | / | 0 | -1 | 3
Cc1cccc(N2C(N)=C(C#N)C(C#N)(C#N)C2c2ccccc2)c1 (configuration not stated) | 1 | 2 | 1 | -1 | / | / | / | / | / | /
CC(=O)Nc1ccc(S(=O)(=O)/N=C2/NC(=O)/C(=C\c3ccco3)S2)cc1 | 35* | 4 | 31* | 23* | 13 | / | / | 6 | -20 | 6
COc1ccc(CCNC(=O)c2cc(-c3ccco3)nc3ccccc23)cc1 | 40* | 17* | 21* | 9 | 16 | 15 | 11 | / | / | /
CCOC(=O)C1=C(COC(=O)c2ccccc2OC)NC(=O)NC1C (configuration not stated) | -4 | -2 | -1 | 1 | / | / | / | / | / | /
SMILES | PRMT1 inh | MBD2 DNA inh | UHRF1 MBD2 ctr | LEDGF integ inh | PRMT1 inh conf | UHRF1 DNA bind | MBD2 confirm | IN multimer up | TRFRET interf | LEDGF integ conf
N#Cc1cc2cc3ccccc3nc2n2c(=O)c3ccccc3nc12 | -4 | -5 | -3 | 0 | / | / | / | / | / | /
CC1(C)CC(=O)C2=C(C1)OC(N)=C(C#N)[C@@H]2c1ccccc1[N+](=O)[O-] | 44* | 18* | -2 | 1 | 0 | 4 | 2 | / | / | /
CN(C)S(=O)(=O)c1cccc(NC(=S)N/N=C/c2ccc(O)c(O)c2O)c1 | 36* | 4 | 15 | 55* | 84* | / | / | 19* | -67 | 41*
CN(C)c1ccc2cc(S(=O)(=O)O)cc(O)c2c1 | 102* | 45* | 83* | 84* | 33* | 29* | 6 | 52* | -186 | 31*
CCN(CC)c1ccc(N=C2C=CC(=O)C=C2NC(C)=O)cc1 | 54* | 0 | 17 | 73* | 3 | / | / | 36* | -184 | 35*
O=C(O)c1ccc(-n2cccc2/C=C2/SC(=O)N(CC(=O)N3CCCC3)C2=O)cc1 | 11 | 44* | 76* | 36* | / | 85* | 49* | 16* | -80 | 36*
Cc1cc(NC(=O)C2CCCCC2)ncc1NC(=O)c1ccccn1 | 0 | -1 | -1 | -2 | / | / | / | / | / | /
N#CC1=C(N)n2c(s/c(=C\c3ccco3)c2=O)=C(C#N)C1c1ccco1 (configuration not stated) | 41* | 12 | 41* | 38* | 17 | / | / | 18* | -91 | 66*
O=C(O)CCCN1C(=O)/C(=C\c2ccco2)SC1=S | 28* | 6 | 52* | 35* | 17 | / | / | 7 | -26 | 40*
CC1=C(C)C(=O)C(N2CCOCC2)=CC1=O | -2 | -5 | 1 | -1 | / | / | / | / | / | /
CCc1sc(C(=O)NCc2ccco2)cc1C | 0 | 4 | 0 | 4 | / | / | / | / | / | /
O=C(Nc1ncc2c(n1)CC(c1ccco1)CC2=O)c1ccco1 (configuration not stated) | 36* | -3 | 10 | 13* | 4 | / | / | 1 | -4 | 0

Compound activity from PubChem BioAssay.
